Laboratory results taken from the supplement of paper PMC6555819.

Key:
Assay in all cases: PBM binding z-score (relative to random genomic background probes); higher = stronger binding; sequences stand for … in GC…GCGATTGACAGCGTAGAATGAAGG
[1] = tested on: FXR:RXRa (NR concentration 270 nM, RXRa partner concentration 90 nM)
Outline: (§1)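 For binding z-scores, the reference was random background probes on custom Agilent 4×180K protein-binding microarrays. These arrays were incubated 1 h with ligand-free nuclear receptor dimers in PBS pH 7.4, 2% milk, 0.02% Triton X-100, 1 mM DTT, 0.2 mg/mL BSA and 0.4 mg/ml salmon testes DNA. Fluorescence was scanned after antibody detection of each partner (one per run) and regression-normalized.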

[2] = tested on: LXRa:RXRa (NR concentration 270 nM, RXRa partner concentration 90 nM)
Outline: as §1

[3] = tested on: LXRa homodimer (NR concentration 270 nM)
Outline: as §1

[4] = tested on: LXRb:RXRa (NR concentration 270 nM, RXRa partner concentration 90 nM)
Outline: as §1

[5] = tested on: LXRb homodimer (NR concentration 270 nM)
Outline: as §1

[6] = tested on: PPARa:RXRa (NR concentration 270 nM, RXRa partner concentration 90 nM)
Outline: as §1

[7] = tested on: PPARg:RXRa (NR concentration 180 nM, RXRa partner concentration 90 nM)
Outline: as §1

[8] = tested on: PPARg:RXRa 270nM:90nM, anti-RXR (NR concentration 270 nM, RXRa partner concentration 90 nM)
Outline: as §1

[9] = tested on: PPARg:RXRa 30nM:10nM, anti-RXR (NR concentration 30 nM, RXRa partner concentration 10 nM)
Outline: as §1

[10] = tested on: PPARg:RXRa 90nM:30nM, anti-RXR (NR concentration 90 nM, RXRa partner concentration 30 nM)
Outline: as §1

| Sequence | PBM binding z-score [1] | PBM binding z-score [2] | PBM binding z-score [3] | PBM binding z-score [4] | PBM binding z-score [5] | PBM binding z-score [6] | PBM binding z-score [7] | PBM binding z-score [8] | PBM binding z-score [9] | PBM binding z-score [10] |
| --- | --- | --- | --- | --- | --- | --- | --- | --- | --- | --- |
| CAAACTAGGTCAAAGTCAAAGTCGGTTTGTGCCA | 4.66 | 3.77 | 0.899 | 2.64 | 1.02 | 5.18 | 8.68 | 7.7 | 6.17 | 8.03 |
| GCTATTAGTTGAAAGGGCAACCGGATGATTCTCG | 0.785 | 0.839 | 0.362 | 0.759 | -0.334 | 2.31 | 2.78 | 4.56 | 2.87 | 4.49 |
| GCTGCTAGGTCACCTGATGGTCAGCTAAAGCTCG | 3.25 | 2.4 | -0.338 | 1.66 | -0.22 | 3.22 | 2.21 | 2.86 | 0.569 | 1.95 |
| GCTGCGAGGTCAGGTTGGTCAGCTAACGGGTACG | 5.45 | 3.46 | 0.305 | 2.93 | 0.482 | 4.38 | 2.49 | 2.99 | 0.517 | 1.75 |
| CCTACTGGGCCAAACGTCATTGATTCCAATGCTC | -0.411 | -0.228 | -0.236 | -0.0474 | -0.218 | 2.31 | 4.96 | 6.47 | 5.56 | 6.79 |
| ACTAGCAGGCCAAGTTTGGGTCACTCCAACAAAG | 0.154 | 0.00504 | -0.19 | 0.664 | -0.49 | 1.18 | -0.0331 | -0.0928 | -0.803 | -0.387 |
| TCTATTAGTTTAAGGGCAACCGACGAGTCCGTTT | 1.36 | 1.32 | 0.766 | 1.32 | 0.433 | 1.33 | 0.0687 | 2.32 | 3.91 | 3.18 |
| AATACAGGGTCATCGTAGTCCAGAGTACGCACAG | 7.48 | 6.18 | 2.88 | 4.83 | 1.9 | 6.32 | 7.13 | 6.38 | 2.86 | 4.99 |
| ATATGTAGGTTTCATCCGGGTCATTCAGGCTATG | 1.4 | 1.72 | 0.315 | 2.07 | 0.658 | 3.09 | 2.23 | 2.17 | 0.721 | 1.43 |
| ATCTCTAGGTAAAGGTTCAGTGAATCCCGAGGAT | 0.405 | 0.578 | 0.436 | 0.491 | 0.67 | 2.93 | 4.99 | 5.83 | 3.95 | 5.85 |
| TCATATAGGTAATACTGGTGAAAGTCGGCATCTA | 0.82 | 1 | 0.397 | 0.738 | 0.101 | 1.29 | 0.902 | 2.27 | 3.82 | 3.28 |
| CCTTACGGGTAACTGACAGGTTATAGCATTTGGA | 0.183 | 0.937 | 9.84e-05 | 0.454 | -0.428 | 0.56 | 0.319 | 0.0456 | -0.0329 | -0.0443 |
| TCTAGCAGGCCAGAGGGTCACTTAAGAGGTACGG | 1.18 | 0.809 | -0.547 | 1.05 | -1.09 | 2.4 | 1.58 | 2.96 | 2.13 | 2.57 |
| TGTCAAAGTTCAAATGTAACGTAAGTATCCACAC | 7.51 | 6.72 | 5.84 | 4.79 | 3.48 | 5.53 | 8.25 | 7.12 | 5.15 | 6.93 |
| ATCGAAAGGTCGTGAGGTTAGTATACAGAAAGGC | 5.61 | 4.18 | 0.638 | 3.63 | 0.777 | 5.04 | 3.95 | 4.19 | 1.92 | 3.08 |
| GCGACTGGGGCATGAGCAGGTTACCATAACTTAA | -0.261 | -0.325 | -0.638 | 0.484 | -1.12 | 1.1 | 1.08 | 1.11 | -0.134 | 0.437 |
| ATACCAAGGTGATCGTGAGGTCCTTGATACTAAC | 0.569 | -0.0765 | -0.204 | 0.177 | -0.319 | 0.562 | 0.44 | 0.0314 | -0.102 | -0.134 |
| TCTATTAGTTGAGGGGCAACCGACGAGTCCGTTT | 0.999 | 0.876 | 0.028 | 1.41 | 0.923 | 1.18 | 0.143 | 1.75 | 3.58 | 2.71 |
| ATATGTAGGTTAAGGGTCATTTAGGTTGGTTCGC | 5.62 | 4.94 | 3.45 | 4.87 | 1.82 | 6.75 | 11.6 | 9.62 | 10.6 | 11 |
| CGTCCAAGGTCAGAGAGTTCAGTGAATGCCGAGT | 5.22 | 4.79 | 3.36 | 3 | -0.278 | 3.89 | 2.14 | 2.83 | 0.445 | 1.82 |
| ATACCAAGGAGATCGTGAGGTCGTTGATACTAAC | 0.608 | 0.359 | 0.339 | 0.531 | -0.481 | 0.547 | 0.375 | -0.542 | -0.0699 | -0.394 |
| ACTAGCAGGCTAAGGGTCACTCAAGATTAGTCCG | 2.37 | 2.99 | -0.0624 | 2.72 | -0.651 | 4.35 | 6.55 | 6.82 | 6.03 | 7.57 |
| GCTAGCAGGACATTTGGGTCACTCAATGACGGGC | 0.0183 | -0.0744 | -0.248 | -0.0431 | -0.72 | 1.31 | 0.997 | 0.479 | -0.424 | -0.0664 |
